The whole screen tested about 75,000 compounds, of which about 20 (0.03%) were called active. These entries were drawn from the full list. Values without a mark were called inactive. The call rests on the fitted dose curve; in most records, active means well fitted inhibition curve with a large enough effect; inconclusive means small, poorly fitted or top-dose-only effect; inactive means no such curve, though single readings can be large or run the other way.
biological target: Breast cancer type 1 susceptibility protein (Homo sapiens) (UniProt P38398); assay: qHTS Assay for Inhibitors of BRCT-Phosphoprotein Interaction (Red Fluorophore); conditions: BRCT-phosphopeptide binding, red fluorescence polarization; series mostly up to 76.9 µM
Sequence (P38398 whole entry, looked up): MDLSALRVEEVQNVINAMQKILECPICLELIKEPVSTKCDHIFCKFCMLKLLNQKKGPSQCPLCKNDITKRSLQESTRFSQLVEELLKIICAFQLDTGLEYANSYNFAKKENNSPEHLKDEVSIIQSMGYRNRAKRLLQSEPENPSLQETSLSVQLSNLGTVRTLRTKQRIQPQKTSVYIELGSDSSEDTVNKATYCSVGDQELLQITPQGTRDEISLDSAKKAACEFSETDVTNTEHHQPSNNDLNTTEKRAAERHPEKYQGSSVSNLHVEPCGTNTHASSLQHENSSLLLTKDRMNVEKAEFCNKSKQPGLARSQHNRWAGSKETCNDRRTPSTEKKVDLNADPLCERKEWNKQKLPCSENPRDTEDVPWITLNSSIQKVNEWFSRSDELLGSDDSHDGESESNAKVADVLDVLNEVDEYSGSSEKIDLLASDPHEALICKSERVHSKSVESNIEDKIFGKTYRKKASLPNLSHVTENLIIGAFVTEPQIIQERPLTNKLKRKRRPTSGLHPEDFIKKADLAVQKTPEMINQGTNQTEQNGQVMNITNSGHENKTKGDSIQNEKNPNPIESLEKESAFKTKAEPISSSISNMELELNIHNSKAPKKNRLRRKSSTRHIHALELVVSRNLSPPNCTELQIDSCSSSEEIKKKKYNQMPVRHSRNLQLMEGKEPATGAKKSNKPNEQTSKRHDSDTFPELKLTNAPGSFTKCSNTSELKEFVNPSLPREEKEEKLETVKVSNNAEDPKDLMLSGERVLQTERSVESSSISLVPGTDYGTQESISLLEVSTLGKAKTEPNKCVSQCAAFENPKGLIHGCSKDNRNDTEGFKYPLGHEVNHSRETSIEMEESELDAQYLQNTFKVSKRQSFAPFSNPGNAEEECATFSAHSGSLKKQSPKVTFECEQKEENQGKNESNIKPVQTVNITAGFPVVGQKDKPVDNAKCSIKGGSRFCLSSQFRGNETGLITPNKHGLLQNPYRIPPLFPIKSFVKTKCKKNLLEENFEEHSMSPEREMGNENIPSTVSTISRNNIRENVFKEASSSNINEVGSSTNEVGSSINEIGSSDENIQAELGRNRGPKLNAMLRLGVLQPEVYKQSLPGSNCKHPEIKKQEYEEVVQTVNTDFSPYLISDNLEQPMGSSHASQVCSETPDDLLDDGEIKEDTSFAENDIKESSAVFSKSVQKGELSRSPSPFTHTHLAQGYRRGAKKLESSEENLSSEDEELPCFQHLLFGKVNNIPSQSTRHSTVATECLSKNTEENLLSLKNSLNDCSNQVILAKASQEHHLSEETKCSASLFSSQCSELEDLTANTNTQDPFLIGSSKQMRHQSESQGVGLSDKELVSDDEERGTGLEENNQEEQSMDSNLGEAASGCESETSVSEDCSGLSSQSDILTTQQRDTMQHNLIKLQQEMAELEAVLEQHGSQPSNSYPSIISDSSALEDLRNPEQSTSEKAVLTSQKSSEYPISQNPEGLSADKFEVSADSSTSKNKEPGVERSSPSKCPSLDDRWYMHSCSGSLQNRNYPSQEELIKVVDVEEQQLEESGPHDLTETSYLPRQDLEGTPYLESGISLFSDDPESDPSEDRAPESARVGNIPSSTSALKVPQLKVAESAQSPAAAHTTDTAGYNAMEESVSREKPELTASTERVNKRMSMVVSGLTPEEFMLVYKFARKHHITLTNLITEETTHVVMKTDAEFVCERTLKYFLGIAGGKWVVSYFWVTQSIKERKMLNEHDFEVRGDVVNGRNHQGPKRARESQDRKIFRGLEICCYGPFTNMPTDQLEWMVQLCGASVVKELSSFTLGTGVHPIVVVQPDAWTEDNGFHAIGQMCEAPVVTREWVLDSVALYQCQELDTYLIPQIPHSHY
Protocol: NIH Molecular Libraries Screening Centers Network [MLSCN]
NIH Chemical Genomics Center [NCGC]
PI Name: Natarajan, Amarnath; University of Texas
A complex of BRCT (C-terminal portion of BRCA1, MW ~35 kDa, His-tagged) and fluorescently labeled pBACH1 phosphorylated 10 aa peptide fragment of BACH1, a helicase implicated in DNA repair, is incubated with library members. Inhibitors of BRCT-pBACH1 binding are detected by a decrease in the fluorescence polarization (FP) of the fluorophore. In order to minimize the effect of fluorescence artifacts and to increase the overall robustness of the screen, the compound library members were incubated in separate reactions with rhodamine-labeled probe-protein complexes. Protein and labeled probes were supplied by Dr. Amarnath Natarajan, Department of Pharmacology and Toxicology, University of Texas Medical Branch Galveston, TX.
Assay Buffer: 16mM Na2HPO4, 4 mM NaH2PO4, 150 mM NaCl, 1 mM EDTA, 1 mM DTT, 0.02% NaN3, and 0.01% Tween 20 at pH 7.3.
Assay Controls: 100 nM TAMRA labeled decapeptide dispensed into columns 3 and 4 to generate negative control (full inhibition of
binding, -100 % activity). 100 nM labeled decapeptide/100 nM protein in columns 1, 2, 5 - 48. Titration of unlabeled decapeptide control (from 10 mM, then 1:2 dilution in duplicate) pin-transferred to column 2, rows 1 to 16. Column 1 is neutral.
Three uL of reagents were dispensed to 1536-well Greiner black solid-bottom plates. Compounds and controls (23 nL) were transferred via Kalypsys PinTool. The plates were incubated for 12 min at room temperature, and then read on ViewLux (Perkin-Elmer) High-throughput CCD imager using BODIPY for the rhodamine-labeled decapeptide probe polarization filter sets. During dispense, reagent bottles were kept submerged into 4 deg C water bath and all liquid lines were covered with aluminum foil to minimize probe and protein degradation. All screening operations were performed on a Kalypsys robotic system (Kalypsys, Inc., San Diego, CA) containing one RX-130 and two RX-90 anthropomorphic robotic arms. The timing and order of assay plates passing through the screening system were adjusted such that each compound library plate was assayed against the fluorescein- and rhodamine-labeled assay systems at immediately adjacent time points.
On the % scale 0 is the no-effect control and ±100 the full control effect.

SMILES | activity change, negative = inhibition
CCOC(=O)Nc1ccc2c(c1)N(C(=O)CN1CCN3CCCC3C1)c1ccccc1CC2 (stereo not given) | inactive
COc1ccc(C)cc1-n1nnnc1SCC(=O)c1cc(C)n(Cc2ccco2)c1C | inactive
O=C(CN1CCN(c2ccccc2F)CC1)c1ccc2c(c1)OCO2 | inactive
COc1ccc(OC)c(NC(=O)CN2CCN(C(=O)c3ccco3)CC2)c1 | inactive
COCCn1nnnc1C(c1ccccc1Cl)N1CCN(c2ccccc2OC)CC1 (stereo not given) | inactive
COC(=O)[C@@H]1C[C@@]2(O)[C@H](O)[C@H](O)[C@H](O)C[C@H]2N1CC1CCCCC1 | inactive
CC(C)Oc1ccc(C2NC(=O)NC2=O)cc1 (stereo not given) | inactive
O=C(CN(Cc1ccccc1)C(=O)c1ccc2c(c1)OCCO2)NCc1ccc2c(c1)OCO2 | inactive
CC(=O)N1CCC2(CCCN(Cc3ccccc3)C2)CC1 | inactive
COc1ccccc1NC(=O)CSc1nnc(Cc2cccn2C)n1-c1ccc(F)cc1 | inactive
O=C(CSc1ncccn1)NC(=O)NCc1ccccc1 | inactive
Cc1ccsc1C(=O)OCC(=O)c1cc(C)n(CC2CCCO2)c1C (stereo not given) | inactive
COc1ccc(NC(=O)CCNC(=O)Cn2ccc3ccccc3c2=O)c(OC)c1 | inactive
Cc1ccccc1CSc1nnc(-c2cccnc2)n1N | inactive
COc1cc(C(=O)N(Cc2ccc(N(C)C)cc2)C2CCS(=O)(=O)C2)cc(OC)c1OC (stereo not given) | inactive
CCCCCCN(C(=O)CCCCCN1C(=O)NC(c2ccc(C(F)(F)F)cc2)C(C(=O)OCc2ccccc2)=C1C)C(C(=O)NCCCC)c1ccc(OCC(=O)OC)c(C(=O)OC)c1 (stereo not given) | inactive
CC1CCc2sc3nc(N4CCN(CCO)CC4)n4ncnc4c3c2C1 (stereo not given) | inactive
Cc1ccc(NC(=O)N2CCC(C(=O)NCc3ccc(F)cc3)CC2)cc1 | inactive
CC(CCC(=O)O)C1CCC2C3C(O)C[C@@H]4CC(O)CC[C@@]4(C)C3CC[C@@]12C (stereo not given in full) | inactive
Cn1c(=O)c2[nH]c(NCC3CCCO3)nc2n(-c2ccccc2)c1=O (stereo not given) | inactive
FC(F)(F)c1cccc(Nc2ncnc3ccccc23)c1 | inactive
CCOC(=O)C1CCN(C(=O)Nc2ccc(Cl)cc2)CC1 | inactive
CCS(=O)(=O)N1CCC(C(=O)N2CCN(c3ccccc3)CC2)CC1 | inactive
CCN(CC)CCNC(=O)C1c2ccccc2C(=O)N(C)C1c1cn(C)c2ccccc12 (stereo not given) | inactive
CCCCC(=O)Nc1cc(C)c2c(=O)oc3ccccc3c2n1 | inactive
COc1ccc(CCNC(=O)CSc2nnc(-c3cccc(F)c3)o2)cc1OC | inactive
COC(=O)C1=C(C)OC(N)=C(C#N)C1c1cc(OC)ccc1OC (stereo not given) | inactive

SMILES | activity change, negative = inhibition
C[C@H](CCC(=O)NCC(=O)O)[C@H]1CC[C@H]2[C@H]3[C@@H](C[C@@H](O)[C@]12C)[C@]1(C)CC[C@H](O)C[C@@H]1C[C@@H]3O | inactive
CCOc1ccccc1NC(=O)c1cc(S(=O)(=O)N2CCC3(CC2)OCCO3)ccc1F | inactive
COC(=O)CC1C(C)(C)C(OC(C)=O)C2CC3=C4CC(=O)OC(c5ccoc5)[C@]4(C)CCC3[C@@]1(C)C2=O (stereo not given in full) | inactive
CCOc1cc(CO)ccc1OCC(=O)N1CCCCC1 | inactive
O=C(Nc1nc2cc3c(cc2s1)OCCO3)c1cccc(S(=O)(=O)N2CCOCC2)c1 | inactive
CN(C(=O)COc1nnc(-c2cccs2)c(-c2cccs2)n1)c1ccccc1 | inactive
COCC(C)n1c(SCc2ccc(C(=O)OC)o2)nc2ccccc2c1=O (stereo not given) | inactive
CO[C@H]1COC(=O)[C@@H](OCc2ccccc2)/C=C\[C@H](C)[C@@H](OC)COC(=O)[C@H](OCc2ccccc2)/C=C\[C@@H]1C | 3% [at 15.4 µM]
CCC(c1nnnn1C1CCCC1)N1CCN(C(=O)c2ccco2)CC1 (stereo not given) | inactive
CC1CCCCN1CC(=O)NCc1ccc2c(c1)OCO2 (stereo not given) | inactive
O=C(NCc1ccccn1)c1c(O)c2c([nH]c1=O)CCCC2 | inactive
O=C(CC1OC(=O)c2ccccc21)NC1CCCCC1 (stereo not given) | inactive
COc1ccc(-c2nc(CS(=O)CC(=O)NCc3ccccn3)c(C)o2)cc1 (stereo not given) | inactive
Cc1nnc(SCc2cc(=O)[nH]c(N3CCN(Cc4ccccc4)CC3)n2)s1 | inactive
CC(C)NC[C@H](O)c1ccc2ccccc2c1 | inactive
Cc1nc2nc3c(cn2n1)C(=O)CC(c1ccccc1)C3 (stereo not given) | inactive
COCCCNC(=O)Cn1cc(C(=O)C2CC2)c2ccccc21 | inactive
CN(c1ccc(C(=O)N2CCc3ccccc3C2)cc1)S(C)(=O)=O | inactive
COCCCNC(=O)COc1cc(C)c(Cl)c(C)c1 | inactive
Cc1cccc(OCc2nnc(SCC(=O)N3CCN(C(=O)c4ccco4)CC3)n2C)c1C | inactive
CCCOC(=O)Nc1sc2c(c1C(=O)OCC)CCC2 | inactive
CCOC(=O)c1cnc(-n2nc(C)cc2C)nc1-n1nc(C)cc1C | inactive
CN(C(=O)CSc1nnnn1-c1ccccc1)C1CCCCC1 | inactive
Cc1ccc(Cn2ccc(NC(=O)c3cc(C(C)C)on3)n2)cc1 | inactive
COc1ccccc1N1CCN(C(=O)c2c(-c3c(Cl)cccc3Cl)noc2C)CC1 | inactive
Cc1ccccc1NC(=O)Cc1nnc(SCC(=O)N2CCN(c3ccccc3)CC2)n1C | inactive
CCCCCCC(=O)N(O)C1CC(=O)N(c2ccccc2)C1=O (stereo not given) | inactive

SMILES | activity change, negative = inhibition
C=CCNC(=O)C12CC3CC(C1)CC(C(=O)NCC=C)(C3)C2 | inactive
COC(=O)N1CCC2(CCCN(c3ccncc3)C2)CC1 | inactive
O=C1NC(c2cc3c(cc2Cl)OCO3)Oc2ccccc21 (stereo not given) | inactive
COC(=O)[C@H](C)[C@H]1C[C@]1(C)[C@H](NC(=O)OCc1ccccc1)c1ccccc1 | inactive
CN(c1ccccc1)c1ccc(/C=c2\s/c(=C(/C#N)C(=O)C(C)(C)C)n(Cc3ccco3)c2=O)cc1 | inactive
Cc1cccc(NC(=O)CSC(N)=O)c1C | inactive
Cc1ccc(N)cc1-n1c(C)ccc1C | inactive
CCCCOc1ccc(NC(=O)CSCC(=O)OCC)cc1 | inactive
CCOCCc1c(O)nc(SCC(=O)NCc2ccco2)[nH]c1=O | inactive
Cc1cc(NS(=O)(=O)c2ccccc2)no1 | inactive
CCOC(=O)C1CCc2nc3ccccc3c(=O)n21 (stereo not given) | inactive
Cc1ccccc1N1CCN(S(=O)(=O)C[C@@]23CC[C@H](C[C@H]2NC(=O)[C@@H](N)CCS(C)(=O)=O)C3(C)C)CC1 | inactive
CC(=O)N1CCN(c2ccc(NCc3ccc(C(C)C)cc3)cc2)CC1 | inactive
O=C(CC1(O)C(=O)N(CN2CCOCC2)c2ccccc21)c1ccccc1 (stereo not given) | inactive
O=C(CCSc1ccccc1)NCCSc1ccccn1 | inactive
Cc1cc(C)c2cc(CN(Cc3cccs3)Cc3nnnn3CC3CCCO3)c(=O)[nH]c2c1 (stereo not given) | inactive
N#CCC(=O)NC(=O)NCC1CC1 | inactive
O=C1Nc2ccccc2C12Nc1ccccc1S2 (stereo not given) | inactive
Cc1nc2ccc(C(=O)N3CCSCC3)cc2s1 | inactive
CN1CCN(c2ncncc2-c2ccc(C(=O)N(C)C)cc2)CC1 | inactive
CC1(C)SC2C(NC(=O)COc3ccccc3)C(=O)N2C1C(=O)O (stereo not given) | inactive
CCn1cc(C(=O)N2CCN(C3CCCCC3)CC2)c2cc(OC)c(OC)cc2c1=O | inactive
CN1[C@@H]2CC[C@H]1CC(NC(=O)c1nn(C)c3ccccc13)C2 (stereo not given in full) | inactive
CC(C)(C)Oc1ncc(Br)c(OC(C)(C)C)n1 | inactive
C[N+](C)(C)CCCCCNCC12CC3CC(CC(C3)C1)C2 | inactive
CCCC(C(=O)N1CCOCC1)N1C(=O)C2C3C=CC(C3)C2C1=O (stereo not given) | inactive
CN1CCCC(OC(=O)COc2ccc(Br)cc2)C1 (stereo not given) | inactive

SMILES | activity change, negative = inhibition
CCC1=C(OC(=O)N(CC)CC)N2C(=O)OC(=NCCc3c[nH]c4ccccc34)[C@]2(C)[C@H]2C1=CC[C@H]1C(=O)N(CC)C(=O)[C@H]12 | inactive
COC(=O)C1C(=O)c2c([nH]c(C(=O)OCCSC)c2C)CC1C (stereo not given) | inactive
CC(C)(C)[Si](OCC[C@@H]1C[C@@]1(C)[C@@H](NP(=O)(c1ccccc1)c1ccccc1)c1ccccc1)(c1ccccc1)c1ccccc1 | inactive
COc1ccc(-c2oc3cc(OC)ccc3c2C(=O)c2ccc(C#N)cc2)cc1 | inactive
CCOC(=O)c1c(C)[nH]c(C)c1C(=O)CSc1nc(N)cc(N)n1 | inactive
O=C1c2ccccc2C(O)N1Cc1ccccc1Cl (stereo not given) | inactive
CSc1nnc2c(n1)OC(c1ccsc1)N(C(C)=O)c1ccccc1-2 (stereo not given) | inactive
COC(=O)c1ccc(CSc2ccccc2C)o1 | inactive
COc1ccc(-c2nc3cnc(Oc4ccccc4)nc3n(Cc3cccs3)c2=O)cc1 | inactive
CC1=NC2(CCCc3c2no[n+]3[O-])N(O)C1(C)C (stereo not given) | inactive
COc1cc(C2C(C(=O)c3ccc(C)o3)=C(O)C(=O)N2Cc2cccnc2)ccc1O (stereo not given) | inactive
Cc1c(-c2nn(C)c(=O)c3ccccc23)oc2ccc(F)cc2c1=O | inactive
O=C(C1CCN(CC2CCCCC2)CC1)N1CCCC1 | inactive
COC(=O)[C@@H]1C[C@@]2(O)[C@@H](O)[C@@H](O)[C@@H](O)C[C@H]2N1Cc1ccc(C)s1 | inactive
CC(C)(C)c1ccc(C(=O)CSc2ncn[nH]2)cc1 | inactive
C=CCSc1nnc(Cn2c(=O)sc3ccccc32)n1C | inactive
CCCC(=O)Nc1ccc(Cl)c(NC(=O)c2ccc(Br)o2)c1 | inactive
NC(=O)CSc1oc(-c2cccs2)nc1S(=O)(=O)c1ccccc1 | inactive
COC(=O)c1cn(C)c2ccc(S(=O)(=O)N3CC(C)CC(C)C3)cc2c1=O (stereo not given) | inactive
COc1ccc(-c2nnc(SCC(=O)NC3CCCCC3)o2)cc1OC | inactive
Cc1ccccc1-c1nc(N(C)Cc2ccco2)c2ccccc2n1 | inactive
CC(C)OCCCNC(=O)CNC(=O)c1cccs1 | inactive
Cc1ccc2cccc(O)c2[n+]1[O-] | inactive
O=C(c1ccc(=O)[nH]c1)N(Cc1ccco1)C1(C(=O)NC2CCCCC2)CCCCC1 | inactive

Source: PubChem BioAssay AID892 (National Center for Advancing Translational Sciences (NCATS), 2007)
